A short description of test [1]: polyglutamine-triggered caspase-3 activation inhibitors, cell-based (AID 1583). Conditions: polyglutamine-induced caspase-3 activation, cell assay; stronger effect = higher value;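 tested at 10 µM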.
Test [2] in a line: suppressors of polyQ aggregation in yeast, 75Q-TubU reporter (AID 1593). Conditions: Yeast 75Q polyglutamine aggregation reporter.
Test [3] is described as follows: rescue of polyQ-huntingtin neuronal dysfunction in worms, whole organism, C. elegans mechanosensory neurons, N-terminal huntingtin (AID 1599). Conditions: touch response, stronger effect = higher value.
The nature of test [4]: inhibitors of mitochondrial cytochrome c release, biochemical, purified mitochondria (AID 1603).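 Note: mouse liver mitochondria challenged with calcium chloride; signal normalized to the plate average as 100%.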 Conditions: stronger effect = lower value.
Test [5] can be described thus: inhibitors of polyQ protein aggregation (AID 1604). To be noted: polyglutamine-induced protein aggregation inhibition assay; stronger effect = higher value; tested at 2.5 µM.
Test [6] in a line: enhancers of glutamate uptake in motor neurons, MN-1 cell line (AID 1612).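 Note: tested at 1 µM final; 0% = mean of DMSO vehicle wells on each plate; positive means more glutamate uptake than control and negative means less.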 To be noted: MN-1 motor neuron cells, stronger effect = higher value.
The nature of test [7]: suppressors of polyglutamine aggregation in yeast, 75Q-TubH (AID 1616). Conditions: S. cerevisiae 75Q-TubH polyglutamine aggregation suppression; stronger effect = higher value.
The target in test [8] is 6-phosphogluconate dehydrogenase, decarboxylating (Homo sapiens) (UniProt P52209). Nature of the test: 6PGD enzyme inhibitors, primary screen, biochemical, human, recombinant enzyme, NADPH absorbance (AID 1159550). To be noted: recombinant 6PGD, NADPH absorbance 341 nm; at 10 µM; stronger effect = higher value.
Test [9] in a line: differential killing of epithelial or mesenchymal cells, primary screen, imaging, PC-3E GFP, TEM4-18 mCherry, co-culture (AID 1345086;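 active = compounds killing one labelled cell type while sparing the other, by normalised counts and ratio limits, not self-fluorescent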;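 for all read-outs here: cells exposed to compound for 72 h before imaging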;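 for red/green cell ratio (normalised): normalised mesenchymal count divided by normalised epithelial count so high means epithelial killing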). To be noted: imaging cell counts, at 1 µM; for red/green cell ratio (normalised): actives lie on both sides, counts scaled to control wells, 1 = unselective.
The target in test [10] is Mitogen-activated protein kinase 7 (Homo sapiens) (UniProt Q13164). Nature of the test: ERK5 transactivation activators in reporter cells, primary screen, cell-based, HTS (AID 1508626;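 active = luciferase signal above three times the same-plate solvent-only control wells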;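 note: luciferase driven by Gal4-ERK5 fusion binding five Gal4 sites before minimal TATA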). Conditions: HeLa Gal4-ERK5 transactivation, 18 h, at 5 µM, stronger effect = higher value.
Test [11] is described as follows: liver-stage malaria parasite growth inhibition, primary screen, cell-based, HepG2, luciferase luminescence, HepG2 viability (AID 624349; in the data active = parasite load remaining mostly below about 12%, no sharp cut-off; inactive = mostly above about 10%;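 note: 100% = mean of DMSO negative control wells on the same plate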). Conditions: P. berghei liver stage in HepG2, luciferase luminescence, concentration not given here; parasite load remaining: stronger effect = lower value; viability: measured here: HepG2 viability without parasites.
The nature of test [12]: growth inhibition of DIPG glioma cells, dose response, cell-based, JHH-DIPG-1, MIPE4.0, CellTiter-Glo, qHTS (AID 1347062; cut-off not given, nearly all actives have AC50 up to about 27 µM). To be noted: JHH-DIPG-1 viability, CellTiter-Glo ATP luminescence.
Test [13] in a line: sensitizers of A549 cells to miR-34 induction, primary screen, imaging, A549 dox-inducible miR-34, nuclei and caspase counts (AID 1347080;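 active = compounds whose cell count with miR-34 switched on is under 0.7 times the count with it off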). To be noted: A549 miR-34 inducible, Hoechst nuclei count, 48 h.
Test [14] can be described thus: viability rescue of complex I mutant cybrids, primary screen, cell-based, galactose medium, ATP luminescence (AID 1645843;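 active = z-score of at least 1.8 in each of two replicates, scored against plate mean and spread of sample wells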;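 note: positive z means more ATP and so rescue of galactose-driven cybrid death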). Conditions: complex I mutant cybrid cells, 72 h, stronger effect = higher value.
Test [15] is described as follows: survival rescue of mitochondrial mutant cells in low glucose, primary screen, MELAS cybrids, Rieske KO mouse fibroblasts, CellTiter-Glo (AID 1508586;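 active = mean z-score across replicates of 1.96 or higher in either the MELAS or the Rieske mutant cell line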;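 note: z relative to plate mean and SD of compound and empty wells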). In general terms: ATP-based viability assays read luminescence as a measure of living cells.
[16] abbreviates: measured here: epithelial PC-3E GFP cell survival.
Where [17] appears, read: measured here: mesenchymal TEM4-18 mCherry cell survival.

This is an account of results in PubChem BioAssay.

For orientation: inhibition means the relative decrease from the control value, in per cent. What is called viability is a read-out of living cells in per cent, often relative to untreated cells.

SMILES strings stand for the structures. Several values for one entry are separate records, joined by “and”; a condition that tells them apart may be missing. Identical values can stand only once. Results filed as inconclusive are left out. For part of these data: Entries with a potency or affinity are not part of this list. Activity calls are given as the source filed them.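 Rule for the calls, unless noted: active = at least 20% inhibition of 6-phosphogluconate dehydrogenase activity; inactive = the rest.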

6-phosphogluconate dehydrogenase, decarboxylating (Homo sapiens), sequence (P52209 whole entry, looked up): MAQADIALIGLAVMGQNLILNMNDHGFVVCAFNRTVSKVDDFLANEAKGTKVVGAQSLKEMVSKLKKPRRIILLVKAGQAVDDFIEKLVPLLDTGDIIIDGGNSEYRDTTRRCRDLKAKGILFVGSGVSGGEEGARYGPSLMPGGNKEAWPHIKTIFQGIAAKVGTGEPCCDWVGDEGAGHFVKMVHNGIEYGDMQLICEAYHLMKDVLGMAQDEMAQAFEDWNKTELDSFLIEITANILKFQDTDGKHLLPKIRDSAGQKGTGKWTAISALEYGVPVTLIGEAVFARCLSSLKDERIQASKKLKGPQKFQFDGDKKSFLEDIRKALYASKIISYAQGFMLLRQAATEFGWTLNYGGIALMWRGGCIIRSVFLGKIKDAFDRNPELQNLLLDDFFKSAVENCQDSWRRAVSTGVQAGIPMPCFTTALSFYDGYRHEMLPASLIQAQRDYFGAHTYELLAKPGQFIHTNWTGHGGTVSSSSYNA
Mitogen-activated protein kinase 7 (Homo sapiens), sequence (Q13164 whole entry, looked up, the tested form may be a part): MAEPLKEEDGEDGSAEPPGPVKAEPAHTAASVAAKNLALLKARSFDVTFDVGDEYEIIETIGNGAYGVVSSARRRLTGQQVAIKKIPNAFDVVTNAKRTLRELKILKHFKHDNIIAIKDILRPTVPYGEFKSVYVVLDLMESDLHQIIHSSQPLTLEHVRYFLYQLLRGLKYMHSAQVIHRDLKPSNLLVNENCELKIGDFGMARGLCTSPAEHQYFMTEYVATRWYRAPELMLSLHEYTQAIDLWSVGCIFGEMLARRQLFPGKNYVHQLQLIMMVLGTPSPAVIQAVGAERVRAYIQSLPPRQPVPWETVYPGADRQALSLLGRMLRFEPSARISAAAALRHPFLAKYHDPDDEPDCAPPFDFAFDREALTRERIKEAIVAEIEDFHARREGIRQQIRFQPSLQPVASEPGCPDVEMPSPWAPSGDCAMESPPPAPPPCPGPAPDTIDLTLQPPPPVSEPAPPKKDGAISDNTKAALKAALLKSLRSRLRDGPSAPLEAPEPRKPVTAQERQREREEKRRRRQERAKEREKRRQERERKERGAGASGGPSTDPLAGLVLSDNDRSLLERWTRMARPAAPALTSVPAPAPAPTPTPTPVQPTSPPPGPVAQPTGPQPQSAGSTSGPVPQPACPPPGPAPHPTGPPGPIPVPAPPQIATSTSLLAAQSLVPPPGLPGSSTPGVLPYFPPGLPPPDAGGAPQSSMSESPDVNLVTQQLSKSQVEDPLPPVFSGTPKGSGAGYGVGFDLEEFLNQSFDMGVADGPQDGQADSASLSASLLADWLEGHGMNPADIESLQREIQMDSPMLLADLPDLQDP

Consider `COc1cc(C)c2c(=O)cc(-c3ccccc3)oc2c1`, for which the inhibition in test [1] was 15.2%; in test [8], 5.95% (inactive). The score in [2] is -1.86. In test [3], the rescue above control was found to be 16.3. Also, in test [4], the cytochrome c release ratio was 1.19. In test [5], this compound gave an inhibition of aggregation of 86.2%. For the same compound, in [6], the glutamate uptake change was -16.6%. In [7], this compound registered an aggregation suppression score of -0.775. In addition, the red/green cell ratio (normalised) in test [9] is 0.85 (inactive). The figures for the normalised cell number in test [9] (setting [16]) and in test [9] (setting [17]) were 1.28 and 1.09, respectively.
Regarding `COc1ccc([C@H]2Oc3cc(OC)cc(OC)c3C[C@H]2O)cc1`, in test [8], the inhibition was -0.838% (inactive). In addition, the red/green cell ratio (normalised) in [9] is 0.79 (inactive). For the same compound, the normalised cell number turned out to be 1.04 in test [9] (setting [16]) and 0.82 in test [9] (setting [17]). The luciferase signal in test [10] is 84 AU (inactive).
For `CC(=O)N[C@@H]1[C@@H](O)[C@H](O)[C@@H](CO)O[C@H]1O`, the results for the inhibition in test [1] and in test [8] were 0.38% and -7.13% (inactive), respectively. In [2], this compound displayed a score of 1.2. For the same compound, the rescue above control in [3] came to 2.33. The cytochrome c release ratio in test [4] was found to be 0.85. The compound also had an inhibition of aggregation in test [5] of 91.6%. Besides, the glutamate uptake change in test [6] was -1.05%. This compound returned an aggregation suppression score in test [7] of 1.62. The parasite load remaining in test [11] was 72.2% (inactive). In [11], this compound displayed a viability of 78.3%. The red/green cell ratio (normalised) in test [9] is 0.98 (inactive). The figures for the normalised cell number in [9] (setting [16]) and in test [9] (setting [17]) were 1 and 0.98, respectively. Also, the luciferase signal in [10] was 64 AU (inactive).
Take `COC1=CC(=O)C=C(OC)C1=O`: in test [11], the parasite load remaining is 122% (inactive) and the viability was determined as 94.3%. The inhibition in test [8] was 1.73% (inactive). Moreover, the red/green cell ratio (normalised) in test [9] was 0.91 (inactive). In addition, in test [9] (setting [16]), the normalised cell number amounted to 0.92. For the same compound, the normalised cell number in test [9] (setting [17]) amounted to 0.84. Further, in [10], the luciferase signal was 112 AU (inactive).
For the compound `COc1c(OC)c2occc2c2oc(=O)ccc12`, the inhibition in test [1] was -21%; in test [8], -3.21% (inactive). For the same compound, the score in test [2] amounted to 0.45. The compound also registered a rescue above control in test [3] of 5.04. The cytochrome c release ratio in test [4] came out at 1. The same compound registered an inhibition of aggregation in test [5] of 42.9%. Also, the glutamate uptake change in test [6] was -3.15%. Further, the aggregation suppression score in test [7] turned out to be 0.328. Further, the red/green cell ratio (normalised) in [9] was 0.97 (inactive). In addition, the normalised cell number in [9] (setting [16]) amounted to 1.12; in [9] (setting [17]), 1.08. The luciferase signal in test [10] is 28 AU (inactive).
For `O=c1cc(-c2ccc(O)cc2)oc2cc(O[C@@H]3O[C@H](CO)[C@@H](O)[C@H](O)[C@H]3O[C@@H]3OC[C@](O)(CO)[C@H]3O)cc(O)c12`, the inhibition in test [8] is -39.6% (inactive). Besides, in test [9], the red/green cell ratio (normalised) is 0.8 (inactive). The normalised cell number in test [9] (setting [16]) came out at 1.3; in test [9] (setting [17]) it was 1.03. Further, in [10], the luciferase signal was 196 AU (active).
For `COc1c2ccoc2nc2c(OC)c(OCC(O)C(C)(C)O)ccc12` (stereo unspecified), in that order: -4.68% (inactive), 0.91 (inactive), 1, 0.92 and 28 AU (inactive).
In the case of `CCOC(=O)C1=C(O)C(=O)N(Cc2ccccc2)C1`, the inhibition in [8] is -9.58% (inactive). Further, the compound was classed as inactive in test [12]. Moreover, the fold change in test [13] (stronger effect = lower value, cell number ratio, induced over uninduced) is 0.926 (inactive) and 0.964 (inactive); in test [13] (measured here: relative caspase fold change +Dox/-Dox) it was 1.46 and 1.07. Moreover, the cell count in test [13] (measured here: total cells with miR-34 induction, stronger effect = lower value) is 9870 and 8960; in test [13] (measured here: total cells without miR-34 induction) it was 10700 and 9300. In addition, the z-score in test [14] was 0.685 (inactive) and -0.055 (inactive).
As for `O=c1c(-c2ccc(O)cc2)coc2cc(O)ccc12`, the inhibition in test [1] is -30.4%; in [8] it was 6.36% (inactive). In test [2], this compound had a score of 1. The rescue above control in test [3] was found to be 2.42. In addition, in test [4], the cytochrome c release ratio was found to be 0.87. Moreover, the inhibition of aggregation in test [5] is 27.9%. Besides, the glutamate uptake change in test [6] worked out at 12%. Besides, the aggregation suppression score in test [7] was found to be 1.43. Besides, the parasite load remaining in test [11] is 225% (inactive). Besides, the viability in test [11] turned out to be 94.2%. In addition, the compound was classed as inactive in test [12]. Also, the z-score in test [15] (MELAS cybrid survival, CellTiter-Glo 48 h, stronger effect = higher value) was -0.189 (inactive); in [15] (Rieske KO mouse fibroblast survival, CellTiter-Glo 72 h), -0.724; in test [14] it was 0.775 (inactive) and 0.485 (inactive). For the same compound, in test [10], the luciferase signal is 120 AU (inactive).
